KCNQ2 inh: inhibitors of rat KCNQ2 potassium channel; 310,000 compounds, 1.1% hits; CHO-K1 KCNQ2, FluxOR thallium flux, 20 min; active compounds read low; B-score at 10 µM; O88943;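 active means fluorescence ratio B-score at most minus 3 library SDs, with starting brightness B-score within 2 library SDs, cut at about -5.5 in these data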
Target sequence (O88943 whole entry, looked up): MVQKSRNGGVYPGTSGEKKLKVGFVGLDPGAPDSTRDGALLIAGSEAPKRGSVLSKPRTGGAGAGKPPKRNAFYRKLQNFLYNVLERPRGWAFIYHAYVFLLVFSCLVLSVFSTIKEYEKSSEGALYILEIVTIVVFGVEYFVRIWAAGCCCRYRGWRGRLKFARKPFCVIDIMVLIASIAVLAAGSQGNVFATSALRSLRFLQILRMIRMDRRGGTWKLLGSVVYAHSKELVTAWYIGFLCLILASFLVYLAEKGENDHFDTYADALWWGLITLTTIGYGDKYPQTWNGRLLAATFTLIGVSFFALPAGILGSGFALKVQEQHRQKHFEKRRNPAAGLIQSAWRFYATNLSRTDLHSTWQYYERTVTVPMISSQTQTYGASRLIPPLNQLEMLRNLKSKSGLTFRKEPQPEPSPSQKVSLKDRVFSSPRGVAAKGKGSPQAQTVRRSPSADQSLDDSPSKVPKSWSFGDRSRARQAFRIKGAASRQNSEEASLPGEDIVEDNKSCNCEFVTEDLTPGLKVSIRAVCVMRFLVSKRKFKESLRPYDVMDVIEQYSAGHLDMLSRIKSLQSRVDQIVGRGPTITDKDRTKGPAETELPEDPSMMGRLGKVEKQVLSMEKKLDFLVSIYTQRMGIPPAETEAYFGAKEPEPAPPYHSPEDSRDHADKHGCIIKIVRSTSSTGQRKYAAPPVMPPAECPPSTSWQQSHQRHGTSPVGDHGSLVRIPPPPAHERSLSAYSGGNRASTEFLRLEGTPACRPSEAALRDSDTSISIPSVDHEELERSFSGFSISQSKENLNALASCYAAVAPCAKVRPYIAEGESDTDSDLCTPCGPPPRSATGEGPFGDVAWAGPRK
KCNQ2 pot: KCNQ2 (rat) channel potentiation; O88943; CHO-K1 KCNQ2, FluxOR thallium flux fluorescence; active compounds read high; B-score at 10 µM; 310,000 compounds, 0.54% hits;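 active means fluorescence ratio B-score at least 3 SD of library B-scores, with initial fluorescence B-score within 3 of them, cut at about 5.3 in these data; same plate scores as AID 2156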;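 further: B-score of peak minus minimum over baseline fluorescence ratio after K+ and Tl+ stimulus; positive B-score means potentiation of KCNQ2 with more thallium influx and brighter signal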
KCNQ2 block conf: confirmation of rat KCNQ2 potassium channel inhibitors. shares compounds with KCNQ2 inh. KCNQ2-expressing cells, thallium flux, inhibition; active compounds read low. activity change, negative = inhibition, % at 10 µM. 1,000 compounds, 57% hits
KCNQ1 spec: selectivity of KCNQ2 inhibitors against human KCNQ1; shares compounds with KCNQ2 inh; KCNQ1-expressing cells, FluxOR thallium flux fluorescence; active compounds read low; activity change, negative = inhibition, % at 10 µM; 1,000 compounds, 15% hits;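 active means activity change at least 3 SD of negative controls below their mean in both duplicate wells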;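 further: CHO cells stably transfected with KCNQ1 and depolarized by potassium stimulus; peak minus minimum fluorescence over baseline after thallium addition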
CHO parental ctr: counter-screen for KCNQ2 inhibitors: effect in parental CHO cells; activity change, % at 10 µM; thallium flux counter-screen; active compounds read low; shares compounds with KCNQ2 inh; 1,000 compounds, 14% hits
KCNQ2 patch conf: blocks rat KCNQ2 current in automated patch clamp | shares compounds with KCNQ2 inh | KCNQ2-expressing cells | 550 compounds, 49% hits | AID 588531 | calls only at 10 µM
Each line names hits and unclear results; the compound was inactive in the other large screens (follow-up assays come after a bar, where shown). This is a sample that favours compounds with a hit; in the whole collection about 1.6% have one here. Unless noted, how the calls were made is not given here.

CCOP(=O)(OCC)C(NC(=O)Nc1c(C)cc(C)cc1C)c1ccccc1 (centres undefined)	KCNQ2 inh -9.2 | KCNQ2 block conf -21% | KCNQ1 spec inactive | CHO parental ctr inactive | KCNQ2 patch conf active
COC(=O)c1ccc(CNC(=O)C2CCC(=O)N(CCN3CCOCC3)C2)cc1 (centres undefined)	none (no result: KCNQ2 pot)
S=C(NCc1ccccc1)Nc1ccc(Cl)cc1	none
Cc1cc(C(=O)CSc2nc3ccccc3[nH]2)c(C)n1C	none (no result: KCNQ2 pot)
Cc1ccccc1OCC(=O)Nc1nnc(COc2ccccc2)s1	none (no result: KCNQ2 pot)
COC(=O)Nc1ccc(S(=O)(=O)N2CCCC(C(=O)NC3CCS(=O)(=O)C3)C2)cc1 (centres undefined)	none
CN(C)S(=O)(=O)c1cc(C(=O)OCCn2cnc3c2c(=O)n(C)c(=O)n3C)ccc1Cl	none (no result: KCNQ2 pot)
CC(C)CC(NC(=O)c1ccccc1)C(=O)OCC(=O)Nc1ccc(S(N)(=O)=O)cc1 (centres undefined)	none (no result: KCNQ2 pot)
CCN(CC)CCCn1c2c(c(SCC(=O)Nc3nc(C)cs3)nc1=O)CCC2	none
CN(C)S(=O)(=O)N1CCC(Oc2ccc(C(=O)N3C[C@@H]4CCC[C@H]3C4)cc2)CC1	none
O=C(Oc1cccc([N+](=O)[O-])c1)C1CCN(C(=O)c2ccc(F)cc2)CC1	none (no result: KCNQ2 pot)
Cc1cc(=O)oc2cc(OCC(O)Cn3ccnc3)ccc12 (centres undefined)	none (no result: KCNQ2 pot)
CCCCC(=O)NC1(C(F)(F)F)NC(=O)N(C)C1=O (centres undefined)	none (no result: KCNQ2 pot)
Cc1cccc(C(=O)Nc2nnc(S(=O)(=O)N(C)Cc3ccco3)s2)c1	none
Cc1ccc(C(c2nnnn2C2CCCCC2)N(C)C2CCCCC2)cc1 (centres undefined)	KCNQ2 inh -8.29 | KCNQ2 block conf inactive | KCNQ1 spec inactive | CHO parental ctr inactive
COc1ccc(CNn2c(-c3cccs3)nc3ccccc3c2=O)cc1OC	KCNQ2 inh -9.22 | KCNQ2 block conf -40.5% | KCNQ1 spec inactive | CHO parental ctr inactive | KCNQ2 patch conf active
COc1ccccc1-c1nc(=S)c(C(C)=O)c(C)[nH]1	none
c1ccc(-c2noc(-c3ccccc3-c3ccccc3)n2)cc1	KCNQ2 inh -8.6 | KCNQ2 block conf -24% | KCNQ1 spec inactive | CHO parental ctr inactive | KCNQ2 patch conf inactive
O=C(Nc1c2c(nn1-c1ccc(F)cc1)CS(=O)C2)c1ccc(Br)o1 (centres undefined)	none
CCOC(=O)c1sc2c(c1C)c(=O)n(Cc1ccccc1)c(=O)n2CCN(C)C	none (no result: KCNQ2 pot)
CCOC(=O)N1CCN(C(=O)c2ccc3c(c2)N=C(CC)c2cc(C)ccc2S3)CC1	none (no result: KCNQ2 pot)
COc1ccccc1NC(=O)C1=C(C)NC(SCC(=O)c2ccccc2)=C(C#N)C1c1ccco1 (centres undefined)	KCNQ2 inh -12 | KCNQ2 block conf inactive | KCNQ1 spec inactive | CHO parental ctr inactive
COC(=O)c1cccc(NC(=O)c2cccnc2C(=O)O)c1C	none
CC1CCN(c2oc(-c3ccccc3Cl)nc2C#N)CC1	none (no result: KCNQ2 pot)
COc1ccc(-c2cc(C(=O)N3CC(C)CC(C)C3)c3ccccc3n2)cc1OC (centres undefined)	KCNQ2 inh -11 | KCNQ2 block conf -31% | KCNQ1 spec inactive | CHO parental ctr inactive | KCNQ2 patch conf active
COc1cc(/C=N/N=C(N)N)ccc1OCc1ccc(Cl)cc1	KCNQ2 inh -9.37 | KCNQ2 block conf inactive | KCNQ1 spec inactive | CHO parental ctr inactive
FC(F)(F)c1cccc(CN2CCC(c3cc(-c4cccs4)n[nH]3)CC2)c1	none (no result: KCNQ2 pot)
CCC(NC(=O)CCc1nnc(-c2cc(C)on2)o1)C12CC3CC(CC(C3)C1)C2 (centres undefined)	none
CCN1C(=O)/C(=C\c2ccco2)C(C(=O)OC)=C1C	none
Cc1ccc(C(C[N+](=O)[O-])Sc2ccc(N)cc2)cc1 (centres undefined)	KCNQ2 inh -9.4 | KCNQ2 block conf -30% | KCNQ1 spec inactive | CHO parental ctr inactive | KCNQ2 patch conf inactive
CCCn1c(CNC(=O)Cc2ccccc2)nc2ccccc21	KCNQ2 inh -6.7 | KCNQ2 block conf inactive | KCNQ1 spec inactive | CHO parental ctr inactive
CN(C)C(=O)NC1c2ccccc2-c2ccccc21	none (no result: KCNQ2 pot)
Cc1sc(NC(=O)c2ccco2)c(C(c2cccnc2)N2CCN(c3ccc(F)cc3)CC2)c1C (centres undefined)	KCNQ2 inh -10.3 | KCNQ2 block conf -29.0% | KCNQ1 spec inactive | CHO parental ctr inactive | KCNQ2 patch conf inactive
Cc1ccc(NC(=O)NC(=O)c2cnccc2C(F)(F)F)c(C)c1	none
Cc1ccc(CC(=O)N2CCN(C(=O)C3CCCO3)CC2)cc1 (centres undefined)	none (no result: KCNQ2 pot)
N#Cc1nc(COc2ccc(Cl)cc2)oc1N1CCN(Cc2ccccc2)CC1	KCNQ2 inh -6.86 | KCNQ2 block conf -24.5% | KCNQ1 spec inactive | CHO parental ctr inactive | KCNQ2 patch conf inactive
N/C(=N\OC(=O)Nc1ccccc1)c1ncc(C(F)(F)F)cc1Cl	none (no result: KCNQ2 pot)
CCOc1ccc(C(C)=O)cc1CSC(=N)N	none
CCc1nc2ccccc2c(C(=O)Nc2cc(C)ccc2C)c1C	KCNQ2 inh -7.5 | KCNQ2 block conf inactive | KCNQ1 spec inactive | CHO parental ctr inactive
COc1ccc(-c2nnc(-c3ccc(F)cc3)o2)cc1	none
CC(Oc1ccc(Cl)cc1Cl)C(=O)NCCCCc1ccccc1 (centres undefined)	none (no result: KCNQ2 pot)
CC(C)C(c1nnnn1C1CCCC1)N(C)C1CCCCC1 (centres undefined)	none
COc1ccc(CNC(=O)c2csnn2)cc1	none (no result: KCNQ2 pot)
O=C(c1ccccc1)c1ccc2nc(-c3ccco3)c(-c3ccco3)nc2c1	KCNQ2 inh -7.7 | KCNQ2 block conf inactive | KCNQ1 spec inactive | CHO parental ctr inactive
Cc1nn2c(N3CCOCC3)cc(C(C)C)nc2c1-c1ccccc1	none (no result: KCNQ2 pot)
COc1ccc(-c2cc(C(=O)N(C)Cc3ccc(F)cc3)c3ccccc3n2)cc1OC	KCNQ2 inh -7.5 | KCNQ2 block conf -53% | KCNQ1 spec -48% | CHO parental ctr -56% | KCNQ2 patch conf active
COc1ccc(N2CCN(C(=O)C3CCN(C(=O)c4cccc(Cl)c4)CC3)CC2)cc1	none (no result: KCNQ2 pot)
CNS(=O)(=O)c1cc(C(=O)OCC(=O)NC2CCCc3ccccc32)ccc1Cl (centres undefined)	none (no result: KCNQ2 pot)
CN1CCN(C2Cc3ccccc3Sc3cc(C(F)(F)F)ccc32)CC1 (centres undefined)	KCNQ2 inh -7.38 | KCNQ2 block conf -39.0% | KCNQ1 spec -38.0% | CHO parental ctr -30.0% | KCNQ2 patch conf inactive
CCCn1c2ccccc2c2cnn(CC(=O)N(CC)CC)c(=O)c21	none (no result: KCNQ2 pot)
COc1ccc(S(=O)(=O)N2CCC(c3cc(-c4cccc5ccccc45)n[nH]3)CC2)cc1	none (no result: KCNQ2 pot)
COc1ccccc1N1CCN(/N=C/c2cc(Br)ccc2F)CC1	KCNQ2 inh -11 | KCNQ2 block conf -18% | KCNQ1 spec inactive | CHO parental ctr inactive | KCNQ2 patch conf inactive
Cc1ccc(CNS(=O)(=O)c2c(C)[nH]c(=O)[nH]c2=O)cc1	none (no result: KCNQ2 pot)
CN(Cc1ccccc1)C(=O)c1ccc(NC(=O)c2ccccc2)cc1	none (no result: KCNQ2 pot)
Nn1c(SCC(=O)Nc2ccc(OC(F)F)cc2)nnc1-c1ccco1	none
C/C(=N/NC(=O)c1ccoc1C)c1cccc(NC(=O)C2CC2)c1	none
O=C(COC(=O)CCSc1ccc(Cl)cc1)NCc1ccco1	KCNQ2 inh -8.1 | KCNQ2 block conf inactive | KCNQ1 spec inactive | CHO parental ctr inactive
Cc1ccc(NC(=O)CC2NCCNC2=O)cc1Cl (centres undefined)	none
